Only some compounds are listed: those with a hit (about 5.6% of all), similar ones and a draw of the others.
PfM18AAP inh = blocks P. falciparum M18 aspartyl aminopeptidase; hit rate 1.2% among 290,000; AID 1822; inhibition, % at 7.35 µM; recombinant PfM18AAP, H-Glu-NHMec fluorogenic cleavage;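 active = inhibition above the campaign mean inhibition over all tested compounds plus 3 SD, cut at about 28% in these data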;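 also: 0% = plate median of test compound wells and 100% = 2 mM ZnCl2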
Cardio protect = myocardial damage modulation in H9c2 cells. H9c2 cardiomyocytes, H2O2 injury protection, ATPLite, 2 h. protection from H2O2 cell death, % at 20 µM. hit rate 0.63% among 360,000;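 active = compounds giving at least 50% protection of heart cells from peroxide-induced death in the single-dose screen, raw or plate-pattern-corrected value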;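 also: 0% = DMSO wells with peroxide and 100% = DMSO wells without peroxide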
ALR H2O2 inh = blocks human ALR sulfhydryl oxidase activity. hit rate 3.8% among 290,000. inhibition, % (no concentration beside the values). purified ALR, DTT oxidation, H2O2 HRP-luminol luminescence;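 active = mean replicate inhibition above about 79%, with every replicate also reaching it, limit read from the data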
Target sequence (P55789 whole entry, looked up): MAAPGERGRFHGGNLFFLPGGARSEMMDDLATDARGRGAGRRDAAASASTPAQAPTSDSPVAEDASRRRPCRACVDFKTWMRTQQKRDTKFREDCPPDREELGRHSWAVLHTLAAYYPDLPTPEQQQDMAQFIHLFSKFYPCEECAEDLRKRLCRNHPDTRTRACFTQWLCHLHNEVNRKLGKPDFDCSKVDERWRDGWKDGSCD
PfGluPho inh = PfG6PD (Plasmodium falciparum) enzyme inhibition; inhibition, % at 20 µM; hit rate 0.78% among 350,000; PfGluPho enzyme, NADPH resazurin-diaphorase fluorescence; AID 504690;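 active = inhibition reaching at least a set limit at 20 µM in the primary screen, cut at about 59% in these data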;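 also: 0% = DMSO wells with substrate and 100% = DMSO wells lacking glucose-6-phosphate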
PHOSPHO1 inh = inhibitors of human PHOSPHO1 phosphatase; hit rate 1.1% among 290,000; inhibition, % at 13.3 µM; recombinant PHOSPHO1, absorbance phosphatase assay; in the data active = inhibition above about 60%
Target sequence (Q8TCT1 whole entry, looked up): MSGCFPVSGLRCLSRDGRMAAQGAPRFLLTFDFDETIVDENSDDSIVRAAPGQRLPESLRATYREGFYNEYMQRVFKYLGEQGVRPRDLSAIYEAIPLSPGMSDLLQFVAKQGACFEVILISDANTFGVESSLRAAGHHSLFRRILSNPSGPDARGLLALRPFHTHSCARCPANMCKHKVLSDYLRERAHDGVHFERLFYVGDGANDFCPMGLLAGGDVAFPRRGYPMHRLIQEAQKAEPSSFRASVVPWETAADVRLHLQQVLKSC
Numbers without * were called inactive.

Results for COc1cccc(NC(=O)CSc2nnc(-c3cccc(OC(C)C)c3)n2N)c1 ?
PfM18AAP inh: 3; Cardio protect: -7; PfGluPho inh: 4; PHOSPHO1 inh: 88*

Results for COc1ccc(NC(=O)c2ccc(CNc3c(N4CCCC4)c(=O)c3=O)cc2)cc1Cl ?
PfM18AAP inh: 3; Cardio protect: -1; PfGluPho inh: 2; PHOSPHO1 inh: 66*

Results for O=C(c1ccc(N2CCCS2(=O)=O)cc1)N1CCN(c2ccccc2)CC1 ?
PfM18AAP inh: 3; Cardio protect: 0; ALR H2O2 inh: 46; PfGluPho inh: 2; PHOSPHO1 inh: 44

What do the screens show for `Cc1cccc(N(CC(=O)NCc2ccc(F)cc2)C(=O)c2ccco2)c1`?
PfM18AAP inh: 0; Cardio protect: -2; ALR H2O2 inh: 2; PfGluPho inh: -19; PHOSPHO1 inh: 31

What do the screens show for `CNc1nc(Nc2ccccc2)nc(OCC(F)(F)F)n1`?
PfM18AAP inh: 9; Cardio protect: 2; ALR H2O2 inh: -2; PfGluPho inh: -5; PHOSPHO1 inh: 51

What do the screens show for `CCCC(=O)Nc1nc2ccc(OC)cc2s1`?
PfM18AAP inh: -11; Cardio protect: -23; ALR H2O2 inh: -15; PfGluPho inh: 6; PHOSPHO1 inh: 16

How did NC(=O)c1ccc(N2CCCCC2)c(N2C(=O)C3C4C=CC(C4)C3C2=O)c1 (configuration not stated) do in these assays?
PfM18AAP inh: 6; Cardio protect: -16; ALR H2O2 inh: -3; PfGluPho inh: -6; PHOSPHO1 inh: -14

What do the screens show for `CN(C)CCN(C)Cc1c2ccccc2c(CN(C)CCN(C)C)c2ccccc12`?
PfM18AAP inh: 29*; Cardio protect: 8; ALR H2O2 inh: -9; PfGluPho inh: 3; PHOSPHO1 inh: 20

Results for COc1cc(/C=N/NC(=O)c2ccncc2)ccc1OC(C)=O ?
PfM18AAP inh: 14; Cardio protect: -3; ALR H2O2 inh: 27; PfGluPho inh: -16; PHOSPHO1 inh: 36

Results for Cc1ccc2cc(C(c3nnnn3C(C)(C)C)N3CCCC3)c(=O)[nH]c2c1C (configuration not stated) ?
PHOSPHO1 inh: 94*

What do the screens show for `COC(=O)c1ccc(NC(=S)Nc2ccc(O)cc2)cc1`?
PfM18AAP inh: 13; Cardio protect: 2; ALR H2O2 inh: 99*; PfGluPho inh: 9; PHOSPHO1 inh: 8

How did CCOC1=C2[C@@H](CN(S(=O)(=O)c3ccc(C)cc3)[C@H]2c2ccccc2Cl)[C@H]2C(=O)N(C)C(=O)[C@H]2C1 do in these assays?
Cardio protect: 6

How did Cc1ccc(S(=O)(=O)c2nc(Nc3ccccc3C#N)sc2Cl)cc1 do in these assays?
PfM18AAP inh: 0; Cardio protect: -8; ALR H2O2 inh: -4; PfGluPho inh: 16; PHOSPHO1 inh: -4

How did O=C(Cc1ccc(Cl)cc1)OCc1nnc(-c2ccccc2)o1 do in these assays?
PfM18AAP inh: 2; Cardio protect: -5; ALR H2O2 inh: -5; PfGluPho inh: -5; PHOSPHO1 inh: 60*

Results for CN(C)C(=O)C1C2NC(=S)N(c3cccc(Cl)c3)C1(C)Oc1ccc(Cl)cc12 (configuration not stated) ?
PfM18AAP inh: 1; Cardio protect: 56*; ALR H2O2 inh: 1; PfGluPho inh: -9; PHOSPHO1 inh: -13

How did COc1cccc(N2CC(=O)N(c3cccc(OC)c3)CC2=O)c1 do in these assays?
PfM18AAP inh: 1; Cardio protect: -3; ALR H2O2 inh: -6; PfGluPho inh: -4; PHOSPHO1 inh: 60*

How did O=C(CNC(=O)c1ccco1)N/N=C/c1cc(Br)ccc1O do in these assays?
PfM18AAP inh: 10; Cardio protect: 40; PfGluPho inh: -34; PHOSPHO1 inh: -20

Results for c1ccc(-c2nccc(-c3ccco3)n2)nc1 ?
PfM18AAP inh: 10; Cardio protect: -4; ALR H2O2 inh: 3; PfGluPho inh: -4; PHOSPHO1 inh: 26

How did CN(C)c1ccc(NC(=S)c2ccccn2)cc1 do in these assays?
PfM18AAP inh: 12; Cardio protect: -24; ALR H2O2 inh: 98*; PfGluPho inh: 23; PHOSPHO1 inh: -12

Results for Cc1cc(C(=O)CSc2nnc(-c3ccc(OC(F)F)cc3)o2)c(C)n1Cc1cccs1 ?
PfM18AAP inh: 6; Cardio protect: -2; ALR H2O2 inh: -16; PfGluPho inh: -4; PHOSPHO1 inh: 94*

What do the screens show for `Cc1c(Cc2ccccc2)c(=O)oc2c(C)c(OC(C)C(=O)N[C@@H](Cc3ccccc3)C(=O)O)ccc12` (some centres not stated)?
PfM18AAP inh: -1; Cardio protect: 2; ALR H2O2 inh: 97*; PfGluPho inh: -14; PHOSPHO1 inh: 13

How did NNc1nc2sc3c(c2c(=O)n1Cc1ccccc1)CCC3 do in these assays?
PfM18AAP inh: -11; Cardio protect: 14; ALR H2O2 inh: 47; PfGluPho inh: 8; PHOSPHO1 inh: -2

What do the screens show for `COc1ccccc1-c1cc(C(F)(F)F)nc(S(=O)(=O)CCCC(=O)N2CCOCC2)n1`?
PfM18AAP inh: -7; Cardio protect: -23; PfGluPho inh: -16; PHOSPHO1 inh: -22

How did CCn1nnnc1-c1ccc(OC)c(S(=O)(=O)Nc2ccccc2OC)c1 do in these assays?
Cardio protect: -3; PfGluPho inh: -8

What do the screens show for `COc1cc(/C=C2\SC(=S)N(Nc3ncc(C(F)(F)F)cc3Cl)C2=O)ccc1O`?
PfM18AAP inh: 23; Cardio protect: -1; ALR H2O2 inh: 23; PfGluPho inh: 1; PHOSPHO1 inh: 73*

Results for O=C1NC(c2cccs2)Nc2ccccc21 (configuration not stated) ?
PfM18AAP inh: 7; Cardio protect: 66*; ALR H2O2 inh: -2; PfGluPho inh: 0; PHOSPHO1 inh: -2

How did Clc1ccc(/C=N/N2CCCCC2)cc1 do in these assays?
PfM18AAP inh: -2; Cardio protect: 7; ALR H2O2 inh: -1; PfGluPho inh: 3; PHOSPHO1 inh: 65*

Results for CCOc1ccc(Nc2nc(Cc3nnc(SCC(=O)NCc4ccco4)n3CC)cs2)cc1 ?
PfM18AAP inh: 30*; Cardio protect: 7; ALR H2O2 inh: 11; PfGluPho inh: 30; PHOSPHO1 inh: -12

How did CCOC(=O)CSc1nc2ccc(Nc3nc(N4CCOCC4)nc(N4CCOCC4)n3)cc2s1 do in these assays?
PfM18AAP inh: -3; Cardio protect: 27; ALR H2O2 inh: 99*; PfGluPho inh: 4; PHOSPHO1 inh: 2

What do the screens show for `COc1ccc(-c2[nH][nH]c(=O)c2NC(=O)c2ccc(C)cc2)cc1`?
Cardio protect: -4

Results for N#Cc1c2n(c(=S)n(-c3ccccc3)c1=O)CCCCC2 ?
PfM18AAP inh: -1; Cardio protect: 2; ALR H2O2 inh: -11; PfGluPho inh: -5; PHOSPHO1 inh: 64*

What do the screens show for `CSc1ccc(CNc2ccccc2)cc1`?
PfM18AAP inh: 0; ALR H2O2 inh: 90*; PHOSPHO1 inh: -15

Results for N#C/C(=C\Nc1ccc2c(c1)OCCO2)c1nc2ccccc2[nH]1 ?
PfM18AAP inh: 2; Cardio protect: 82*; ALR H2O2 inh: 3; PfGluPho inh: 10; PHOSPHO1 inh: -96

How did Cc1ccc(C(=O)N/N=C/c2cccnc2)cc1Cl do in these assays?
Cardio protect: -11; PfGluPho inh: -2
